Reference: PubChem BioAssay (EPA / NIEHS)
Values joined by “and” are separate entries in the source; they are usually repeats but may differ in a detail not shown here. Equal values may be shown once. Where a structure was tested more than once in an assay, its records may differ in their call. Active and inactive are the calls of the source. How the source made its calls: active means hit-call score of the fitted dose curve at least 0.9, where 1 is the maximum; inactive means score below 0.9.

assay: BSK_LPS_PGE2: BioMAP Diversity Plus: LPS Assay for Prostaglandin E2 (PGE2) Biomarker Activity (AID 2283082); settings: primary human HUVEC with PBMC; actives raise or lower the signal
Description: BSK_LPS is a cell-based, multiplexed-readout assay that uses umbilical vein endothelium and peripheral blood mononuclear cells, a human vascular primary cell co-culture, with measurements taken at 24 hours after chemical dosing in a 96-well plate.BSK_LPS_PGE2 is an assay component measured in the BSK_LPS assay. It measures PGE2 antibody related to regulation of gene expression using ELISA technology.Data from the assay component BSK_LPS_PGE2 was analyzed into 1 assay endpoint. This assay endpoint, BSK_LPS_PGE2, was analyzed with bidirectional fitting relative to DMSO as the negative control and baseline of activity. Using a type of binding reporter, gain or loss-of-signal activity can be used to understand changes in the signaling as they relate to the gene PTGER2. Furthermore, this assay endpoint can be referred to as a primary readout, because this assay has produced multiple assay endpoints where this one serves a signaling function. To generalize the intended target to other relatable targets, this assay endpoint is annotated to the gpcr intended target family, where the subfamily is rhodopsin-like receptor.
The levels of cell surface (or secreted, indicated by the prefix "s") biomarker endpoints were measured by ELISA. Overt cytotoxicity to cells in confluent adherent cultures (all systems other than the BT system) was assessed by measuring total protein levels using sulforhodamine B (SRB) staining in parallel cultures at the time of biomarker measurements, indicated as SRB endpoints. For proliferation assays for adherent cell types, individual cell types are cultured at sub-confluence and relative cell numbers quantified by SRB staining at time points optimized for each system (48 h: 3C and CASM3C systems; 72 h: BT and HDF3CGF systems; 96 h: SAg system). SRB was performed by staining cells with 0.1% SRB after fixation with 10% TCA and reading wells at 560 nm.Viability and proliferation of PBMC (T cells) was quantified by Alamar Blue reduction for the SAg and BT systems. For PBMC viability (referred to as PBMC Cytotoxicity within the assay endpoint names), cells were plated (75,000/well in a 96-well plate) and then chemical samples added for 1 h before addition of activators, SEB and TSST-1 (20 ng/mL final concentration each). Cells were incubated for 90 h. Then, Alamar Blue (20 uL/well) (Invitrogen, Cat DAL1100) was added for 6 h, and the plates were read with a fluorescence microplate reader at 546/580 nm (excitation/emission). For PBMC proliferation, cells were plated and activated as above but incubated for only 16 h prior to addition of Alamar Blue. Plates were read after 6 h.

Row | SMILES | outcome | AC50
1 | C[C@]12CCC(=O)C[C@@H]1CC[C@@H]1[C@@H]2CC[C@]2(C)[C@@H](O)CC[C@@H]12 | inactive | 
2 | ClC1=C(Cl)[C@]2(Cl)[C@H]3[C@H]([C@H]4C=C[C@H]3C4)[C@@]1(Cl)C2(Cl)Cl |  | 0.142 µM (active)
3 | BrCCBr | inactive | 
4 | O=c1[nH]c(=O)[nH]c(=O)[nH]1 | inactive | 
5 | O=Cc1cccc(Oc2ccccc2)c1 | inactive | 
6 | NC(=O)O | inactive | 
7 | CCOP(=S)(OCC)Oc1nc(Cl)c(Cl)cc1Cl | inactive | 
8 | CN(C)N=O | inactive | 
9 | Nc1ccc(-c2ccc(N)c(Cl)c2)cc1Cl | inactive | 
10 | COP(=S)(OC)Oc1cc(Cl)c(Cl)cc1Cl | inactive | 
11 | CC(C)(C)CC(C)(C)c1ccc(O)cc1 | inactive | 
12 | COC(=O)Cc1ccccc1 | inactive | 
13 | C=CC(=O)OCCCCCC(C)C | inactive | 
14 | ClC(Cl)=C(Cl)C(Cl)=C(Cl)Cl | inactive | 
15 | COc1cc(-c2ccc(N)c(OC)c2)ccc1N |  | 3.63 µM (active) and 9 µM (active)
16 | CC(C)(C)c1cc(O)ccc1O |  | 5.94 µM (active)
17 | CCC(=O)C(CC(C)N(C)C)(c1ccccc1)c1ccccc1 (stereo not given) | inactive | 
18 | O=C1C2(Cl)C3(Cl)C4(Cl)C(Cl)(Cl)C5(Cl)C3(Cl)C1(Cl)C5(Cl)C24Cl (stereo not given) |  | 9.92 µM (active)
19 | Cn1sc(Cl)cc1=O | inactive | 
20 | ClCC(Cl)CCl | inactive | 

Row | SMILES | outcome | AC50
21 | CCNc1nc(NC(C)(C)C)nc(SC)n1 | inactive | 
22 | CCSC(C)CC1CC(=O)C(C(CC)=NOC/C=C/Cl)=C(O)C1 (stereo not given) | inactive | 
23 | CC(C)CCCCCCOC(=O)c1ccccc1C(=O)OCCCCCCC(C)C | inactive | 
24 | O=[N+]([O-])c1ccc2c3c(cccc13)CC2 | inactive | 
25 | Nc1ncc([N+](=O)[O-])s1 | inactive | 
26 | COC[C@H](C)N(C(=O)CCl)c1c(C)csc1C | inactive | 
27 | NC(=S)Nc1ccccc1 | inactive | 
28 | COP(=S)(OC)Oc1c(Cl)cc(C)cc1Cl | inactive | 
29 | CC1(C)Cc2cccc(O)c2O1 |  | 4.31 µM (active)
30 | CC(C)(OO)c1ccccc1 | inactive | 
31 | O=C(O)C(F)(F)C(F)(F)C(F)(F)C(F)(F)C(F)(F)C(F)(F)C(F)(F)C(F)(F)C(F)(F)C(F)(F)F | inactive | 22.3 µM (active)
32 | CCCCCCCCc1ccc(O)cc1 |  | 3.96 µM (active)
33 | O=C(O)C(Cl)(Cl)Cl | inactive | 
34 | O=C(Nc1ccc2[nH]ccc2c1)c1cc2cc(F)ccc2n1Cc1cccc(F)c1 |  | 20 µM (active)
35 | Oc1cccc2cccnc12 |  | 11.4 µM (active)
36 | CC(=O)OC(c1ccccc1)C(Cl)(Cl)Cl (stereo not given) | inactive | 
37 | CCCCC(CC)CO[N+](=O)[O-] (stereo not given) | inactive | 
38 | C[C@@H]1C[C@@H]([C@H](O)CC2CC(=O)NC(=O)C2)C(=O)[C@@H](C)C1 |  | 5.67 µM (active)
39 | CC(C)c1ccc(CO)cc1 | inactive | 
